Screening results as filed in PubChem.
Compounds with a hit are over-represented: about 2.9% of the library has one in this group of screens.
Rev-erbA mod = modulators of Rev-erb alpha DNA binding, primary screen, biochemical, FITC-DNA, fluorescence polarization, uHTS; 370,000 compounds, 0.79% hits; Rev-erbα–FITC-DNA binding, 90 min; Nuclear receptor subfamily 1 group D member 1 (Homo sapiens), P20393; activity, % at 10 µM;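 active means activity above about 14%, limit read from the data; passing the limit was not always enough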
Target sequence (P20393 whole entry, looked up): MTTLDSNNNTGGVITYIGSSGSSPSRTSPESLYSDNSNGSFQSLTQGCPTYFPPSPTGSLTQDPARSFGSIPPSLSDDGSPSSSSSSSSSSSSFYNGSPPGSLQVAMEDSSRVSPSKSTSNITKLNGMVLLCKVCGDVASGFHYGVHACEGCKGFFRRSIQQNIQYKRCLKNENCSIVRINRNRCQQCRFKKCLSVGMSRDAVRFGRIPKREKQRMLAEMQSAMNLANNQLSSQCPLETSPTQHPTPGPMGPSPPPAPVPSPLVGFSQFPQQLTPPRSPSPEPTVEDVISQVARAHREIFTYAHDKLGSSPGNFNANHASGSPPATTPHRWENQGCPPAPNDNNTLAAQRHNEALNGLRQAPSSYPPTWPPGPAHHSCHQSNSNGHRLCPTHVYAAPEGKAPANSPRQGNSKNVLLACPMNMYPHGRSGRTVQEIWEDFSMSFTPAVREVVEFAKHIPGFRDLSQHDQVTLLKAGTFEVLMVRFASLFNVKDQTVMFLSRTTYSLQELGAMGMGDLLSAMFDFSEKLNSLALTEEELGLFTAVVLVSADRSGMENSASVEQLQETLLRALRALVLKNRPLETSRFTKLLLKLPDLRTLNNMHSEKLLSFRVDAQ
PG9 binder = binders of HIV-1 gp120 antibody PG9, primary screen, biochemical, TR-FRET; inhibition, % at 6.7 µM; HIV-1 gp120 / PG9 antibody interaction; 360,000 compounds, 0.43% hits; TR-FRET gp120-PG9 antibody binding; in the data active means inhibition above about 8.5%
PGE2 EP2 inh = human EP2 receptor antagonists, primary screen, TR-FRET cAMP, C6 glioma cells | Prostaglandin E2 receptor EP2 subtype (Homo sapiens), P43116 | C6 glioma cells expressing human EP2; cells stimulated with saturating PGE2 | inhibition, % at 25 µM | 260,000 compounds, 0.52% hits | AID 1422, 2008;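 active means percent inhibition above 40 after rounding to a whole number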;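 further: rat C6 glioma host cells with rolipram phosphodiesterase inhibitor present; the protocol text gives 20 µM as final concentration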
EP2 modulator = EP2 receptor modulators, cAMP readout, primary screen, cell-based, HTRF cAMP, PGE2 stimulation | AID 940, 2007 | EP2-expressing cells, cAMP HTRF FRET, PGE2 co-stimulation | induction, % at 25 µM | Prostaglandin E2 receptor EP2 subtype (Homo sapiens), P43116 | 260,000 compounds, 0.83% hits;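 active means compounds whose cAMP rise, as percent of the full-agonist control response, exceeds 60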;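 further: rat C6 glioma line stably carrying human EP2 under a CMV promoter; the protocol text gives 20 µM as final concentration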
SKN-1 block = suppressors of acrylamide-induced Pgst-4::GFP reporter in worms, primary screen, SKN-1 inhibitor project, whole organism, uHTS, GFP/RFP fluorescence ratio, strain VP596; C. elegans VP596 Pgst-4::GFP/RFP ratio, 24 h; inhibition, % at 21.8 µM; 360,000 compounds, 0.49% hits; AID 624304, 2012;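 active means interference check ratio from 0.5 to 1.5 plus GFP to RFP signal ratio inhibition reaching or exceeding a fixed threshold, cut at about 30% in these data, passing the limit was not always enough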
RAM network inh = inhibitors of the yeast RAM network, primary screen, dse1pr::URA3 reporter, 5-FOA selection; 190,000 compounds, 1.8% hits; inhibition, % at 50 µM; S. cerevisiae dse1pr::URA3 reporter, 5-FOA growth OD615, 2 d; analog-sensitive cbk1-as2 kinase mutant strain;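 active means inhibition above a set limit, 3 SD over mean compound inhibition, cut at about 8.4% in these data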;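 further: inhibition rescues growth on 5-FOA so higher OD means more RAM inhibition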
EP2 confirm = cAMP induction in EP2, EP4, beta2-AR and parental cells, confirmation, counter-screen for EP2 modulator project, cell-based, five parallel assays, C6 glioma, HEK293; shares compounds with EP2 modulator; cAMP HTRF induction; plus low (about EC15) PGE2 agonist; calls only at 20 µM (by protocol); 1,300 compounds, 47% hits; AID 1080, 2008;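 active means cAMP induction above 50% in the main assay while under 30% in all four parallel counter assays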;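 further: rat C6 glioma cells stably expressing human EP2 receptor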
PG9 binder conf = binders of anti-gp120 antibody PG9, confirmation, biochemical, TR-FRET. shares compounds with PG9 binder. TR-FRET PG9 antibody binding. inhibition, % at 6.7 µM. 1,500 compounds, 90% hits; in the data active means inhibition above about 9%
PGV04 Ab binding = binders of control antibody PGV04, counter-screen for PG9 antibody binder project, biochemical, TR-FRET, distinct HIV envelope site. inhibition, % at 6.7 µM. shares compounds with PG9 binder. TR-FRET PGV04 antibody-gp120 binding. 1,500 compounds, 95% hits; in the data active means inhibition above about 9.5%
PG9 binder DR = small-molecule binders of antibody PG9, dose response, biochemical, TR-FRET, HIV-1 gp120 antibody | shares compounds with PG9 binder | AID 651848, 2012 | 95 tested, under 10 active | IC50, µM | TR-FRET PG9 antibody-gp120 binding inhibition; in the data active means IC50 below about 10 µM
PGV04 DR counter = binders of control antibody PGV04, dose response, counter-screen for PG9 antibody binder project, biochemical, TR-FRET, distinct HIV envelope site | shares compounds with PG9 binder | TR-FRET binding to control antibody PGV04 | IC50, µM | 95 compounds, 20% hits
PG126 DR counter = binders of control antibody PG126, dose response, counter-screen for PG9 antibody binder project, biochemical, TR-FRET, distinct HIV envelope site. AID 651939, 2012. IC50, µM. TR-FRET binding to antibody PG126, counterscreen. shares compounds with PG9 binder. 95 compounds, 20% hits
Rev-erbA confirm = modulators of Rev-erb alpha DNA binding, confirmation, biochemical, FITC-DNA, fluorescence polarization, single point; 3,000 compounds, 61% hits; shares compounds with Rev-erbA mod; 90 min; activation, % at 25 µM; AID 1259319, 2017;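 active means activation at or above a set limit, or at least 3 SD above the negative control mean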
Of the large screens only hits and unclear results are named; the others gave an inactive call (follow-up assays come after a bar, where shown). Unless noted, no stated cut-off is given here; in the data, active means IC50 below about 9 µM; inactive means the rest.

Cc1cc2cc3c(cc2n2c(SCC(=O)Nc4nc(C(C)(C)C)cs4)nnc12)OCO3	none (no result: Rev-erbA mod, PG9 binder, SKN-1 block, RAM network inh)
Cc1ccc(-c2csc(N)n2)cc1	none (no result: PGE2 EP2 inh, EP2 modulator, RAM network inh)
CC(C)c1ccc(-c2cc(C(=O)N3CCOCC3)c3cc(Br)ccc3n2)cc1	Rev-erbA mod 63.1, PG9 binder 16.8 (no result: PGE2 EP2 inh, EP2 modulator, RAM network inh) | PG9 binder conf 29.8 | PGV04 Ab binding 35.7 | Rev-erbA confirm 28.1
O=C(Cn1c(=S)[nH]c2ccccc2c1=O)N1CCc2ccccc2C1	Rev-erbA mod 35, PG9 binder 32 | PG9 binder conf 33 | PGV04 Ab binding 51 | Rev-erbA confirm 23
Cc1nnc(SC(C)C(=O)Nc2ncc(Cl)cc2Cl)n1Cc1ccccc1 (stereo not drawn)	none
Cc1csc2c(=O)sc(NC(=O)c3cccs3)nc12	PG9 binder 64 (no result: RAM network inh) | PG9 binder conf 66 | PGV04 Ab binding 88
Cn1c(SCC(=O)Nc2ccccc2)nc2c([nH]c3ccccc32)c1=O	Rev-erbA mod 21, PG9 binder 8.8 | PG9 binder conf inactive | PGV04 Ab binding 14 | Rev-erbA confirm 16
Cc1nnc2nc(-c3ccc(NC(=O)CN4CCNC4=O)cc3)cn2c1C	none (no result: Rev-erbA mod, PG9 binder, SKN-1 block, RAM network inh)
CCn1c(C)cc(C(=O)CSc2nnc(-c3ccco3)o2)c1C	none (no result: PGE2 EP2 inh, EP2 modulator, RAM network inh)
CCn1c(SCC(=O)NCCc2ccccc2)nnc1-c1ccco1	none
Fc1ccccc1N1CCN(Cc2ccccn2)CC1	none (no result: Rev-erbA mod, PG9 binder, SKN-1 block, RAM network inh)
COc1cc(OC)cc(C(=O)NC2CCSC2=O)c1 (stereo not drawn)	PG9 binder 15 | PG9 binder conf inactive | PGV04 Ab binding 39
CCn1c(SCC(=O)Nc2cc(C)on2)nc2sc3c(c2c1=O)CCCC3	PG9 binder 9.2 (no result: PGE2 EP2 inh) | PG9 binder conf inactive | PGV04 Ab binding 24
CCOC(=O)c1sc(=NC(=O)c2ccc(C)cc2)n(C)c1C	Rev-erbA mod 20, PG9 binder 22 | PG9 binder conf 22 | PGV04 Ab binding 53 | Rev-erbA confirm inactive
NC(N)=N/N=C/c1ccc(OCc2ccccc2)cc1	none (no result: Rev-erbA mod)
NC(=O)c1nsc(C(=O)N(c2ccccc2)C(C(=O)NCc2ccc(F)cc2)c2ccc(O)cc2)c1N (stereo not drawn)	Rev-erbA mod 20.4, PG9 binder 9.9 (no result: PGE2 EP2 inh, EP2 modulator, RAM network inh) | PG9 binder conf inactive | PGV04 Ab binding 9.8 | Rev-erbA confirm inactive
Cc1ccc(Oc2cc(NC(=O)CCCn3nc([N+](=O)[O-])c(Cl)c3C)cc([N+](=O)[O-])c2)cc1	none
CCCC1Cc2c(sc3nc(SC)nc(N)c23)CO1 (stereo not drawn)	PG9 binder 16 | PG9 binder conf 18 | PGV04 Ab binding 34
COc1cccc(-c2nnc3sc(-c4cccs4)nn23)c1	Rev-erbA mod 41.2, PG9 binder 39.1 | PG9 binder conf 32.9 | PGV04 Ab binding 57.1 | Rev-erbA confirm inactive
Cc1ccc(C2CC2c2n[nH]c(=S)n2-c2ccc(Cl)cc2)cc1 (stereo not drawn)	none | EP2 confirm inactive
Cc1ccc(-c2nn3c(C)nnc3s2)cc1NCc1c(F)cccc1Cl	Rev-erbA mod 23, EP2 modulator 66 | EP2 confirm inactive | Rev-erbA confirm inactive
S=c1nc[nH]c2c1cnn2-c1ccccc1	PG9 binder 17, EP2 modulator 71 (no result: RAM network inh) | PG9 binder conf inactive | PGV04 Ab binding inactive | PG9 binder DR inactive | PGV04 DR counter inactive | PG126 DR counter inactive
Cc1nn(CC(=O)N(C)C2CCCCC2)c(=O)c2cc3sccc3n12	none (no result: Rev-erbA mod, PG9 binder, PGE2 EP2 inh, SKN-1 block, RAM network inh)
COc1ccc(Cn2c(=O)[nH]c3cc(C(=O)NCc4ccc5c(c4)OCO5)ccc3c2=O)cc1	PG9 binder 9.1 (no result: Rev-erbA mod, PGE2 EP2 inh) | PG9 binder conf 14 | PGV04 Ab binding 18
O=c1n(CN2CCN(c3ccccc3)CC2)nc2c3ccccc3ncn12	none (no result: Rev-erbA mod, PG9 binder, SKN-1 block, RAM network inh)
COc1cccc(Nc2nc3cc(OC)ccc3cc2C#N)c1	PG9 binder 13 | PG9 binder conf 24 | PGV04 Ab binding 25
CCOc1cc(CN2CCc3c(nc(N4CCCC(C)C4)[nH]c3=O)C2)ccc1O (stereo not drawn)	none (no result: Rev-erbA mod, PG9 binder, SKN-1 block, RAM network inh)
CCn1c(CNC(=O)c2ccccc2Cl)cc2ccccc21	PG9 binder 10 (no result: PGE2 EP2 inh, EP2 modulator, RAM network inh) | PG9 binder conf 24 | PGV04 Ab binding 35
COc1ccc(NC(=O)c2c(NC(=O)CNCC(C)C)sc3c2CCC3)c(OC)c1	PG9 binder 11 | PG9 binder conf 9.9 | PGV04 Ab binding 9.5 | PG9 binder DR inactive | PGV04 DR counter inactive | PG126 DR counter inactive
Brc1ccc(Br)c2cnccc12	PG9 binder 13 (no result: PGE2 EP2 inh, EP2 modulator, RAM network inh) | PG9 binder conf 26 | PGV04 Ab binding 35
CCc1cc2cc(C)ccc2nc1SCC(=O)Nc1cc(C)on1	Rev-erbA mod 17, PG9 binder 14 | PG9 binder conf 11 | PGV04 Ab binding 31 | Rev-erbA confirm 26
Cc1cc(S(=O)(=O)N2CCN(c3ccccc3C)CC2)ccc1F	none
O=C(NNC(=O)c1ccco1)c1cnccn1	none (no result: Rev-erbA mod, PG9 binder, SKN-1 block, RAM network inh)
C[C@H](NC(=O)c1ncn2c1c(=O)[nH]c1ccc(Br)cc12)c1ccccc1	Rev-erbA mod 133, PG9 binder 20 (no result: PGE2 EP2 inh, EP2 modulator, RAM network inh) | PG9 binder conf 43 | PGV04 Ab binding 52 | Rev-erbA confirm 24
